From PubChem BioAssay (NCI) come the findings set out here.

Several values for one entry are separate records, joined by “and”; a condition that tells them apart may be missing. Equal entries are not always repeated. This is part of a sample that, as a whole, favours compounds with a hit. Of some 83,000 tested, about 20% had one in any assay.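 Treatment: one concentration, 48 hours, 96-well format. Scoring: percent growth, with anything below 10 considered active.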 More than one record can exist for a structure, and the calls need not agree. Activity calls are given as the source filed them.

The subject of the test is MDA-MB-468 breast. Nature of the test: NCI-60 one-dose screen, 48 h (100 = growth as untreated, 0 = no growth, -100 = all killed). The following applies: 10 µM unless noted.
In the case of `COc1ccc(NC(=O)C2CC3C=CC2C3)c([N+](=O)[O-])c1` (centres undefined), the growth was 93.1% (inactive).

For the molecule `COc1ccc(-c2cncnc2N)cc1OC`, the growth is 116% (inactive). On to `COc1ccccc1OCC(=O)N1CCCCCC1`, for which the growth is 97.1% (inactive). On to `Nc1cc2ccncc2c2ccccc12`, for which the growth was 71.7% (inactive). Turning to `O=S(=O)(O)c1cc(O)c2c(N=Nc3ccc(Nc4ccccc4)c4c(S(=O)(=O)O)cccc34)cc(S(=O)(=O)O)cc2c1`, the growth was 103% (inactive). In the case of `COC1=C(C)C(=O)c2c(c(CCCl)c3n2CCC3O)C1=O` (centres undefined) it was 91.5% (inactive). The same measure for `NCCOc1ccccc1/C=C1\c2ccccc2-c2ccc([N+](=O)[O-])cc21`: -36.1% (active); for `COc1ccc2[nH]c(=O)c(/C=C/C(=O)c3ccc(Nc4nccc(-c5ccc6ccccc6c5)n4)cc3)cc2c1`: 103% (inactive). The same measure for `C(/C=C/c1ccccc1)=Nc1ccc(CCc2ccc(N=C/C=C/c3ccccc3)cc2)cc1`: 83.3% (inactive); for `O=S(=O)(NCCCNc1nccc(-c2c(-c3cccc(O)c3)nc3occn23)n1)c1ccc(Br)cc1`: 96.3% (inactive); for `O=C(NC1CCN(Cc2ccccc2)CC1)c1cc(C(=O)NC2CCN(Cc3ccccc3)CC2)cc(C(=O)NC2CCN(Cc3ccccc3)CC2)c1`: 84.9% (inactive). `O=C(CCCCCCN1CC(=O)N2[C@@H](c3ccccc3)c3[nH]c4ccccc4c3C[C@H]2C1=O)NO`: the growth is 53.7% (inactive).

Regarding `C=CCSC1=NC2C(N(CC)C(=O)N2CC)N1/N=C/C=C/c1ccccc1OC` (centres undefined), the growth was 29.6% (inactive). The same measure for `OC1CCC(Oc2cccc3cnc(Nc4ccc5nc[nH]c5c4)nc23)CC1` (centres undefined): -42.4% (active) and 69.7% (inactive).
